ADAM10 inh: human ADAM10 inhibitors, primary screen, biochemical, QFRET, HTS. Disintegrin and metalloproteinase domain-containing protein 10 (Homo sapiens), O14672. inhibition, % at 7 µM. recombinant ADAM10, EDANS/DABCYL FRET peptide cleavage, 3 h. 370,000 compounds, 0.62% hits. AID 720582, 2013;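 active = inhibition above a per-campaign cutoff equal to the mean of compounds falling between control-based bounds plus 3 SD, cut at about 20% in these data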;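 also: 0% = DMSO wells while the 100% control is not disclosed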
NR3A LBD binder: binders of NR3A ligand-binding domain, primary screen, biophysical, differential scanning fluorimetry, uHTS. 340,000 compounds, 2.5% hits. Glutamate receptor ionotropic, NMDA 3A (GRIN3A) ligand-binding domain. Tm shift relative to glycine control, % at 25 µM. AID 1259313, 2017. NR3A LBD differential scanning fluorimetry, Tm shift; 0% = protein alone, 100% = glycine-bound protein;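 active = melting temperature shift of at least 10% of the positive control shift, at one fixed dose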
KLK7 zymogen act: proKLK7 zymogen activators, primary screen, biochemical, fluorescence intensity; Kallikrein-7 (Homo sapiens), P49862; purified proKLK7, EDANS-DABCYL substrate fluorescence; 100% is mature enzyme control, 0% vehicle; activation, % at 7 µM; 370,000 compounds, 0.9% hits; AID 652039, 2013;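 active = activation above the mean of all tested compounds plus 3 SD, computed per campaign excluding outliers beyond control limits, cut at about 13% in these data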
Target sequence (P49862 whole entry, looked up): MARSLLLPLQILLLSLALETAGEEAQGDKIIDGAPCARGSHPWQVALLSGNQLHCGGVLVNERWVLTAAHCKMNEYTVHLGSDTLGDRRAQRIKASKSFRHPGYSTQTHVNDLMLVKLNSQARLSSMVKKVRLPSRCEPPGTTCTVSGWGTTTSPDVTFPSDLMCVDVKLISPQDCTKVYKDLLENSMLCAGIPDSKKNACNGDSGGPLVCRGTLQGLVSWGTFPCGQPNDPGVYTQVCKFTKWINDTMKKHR
ADAM17 inh: ADAM17 inhibitors, primary screen, biochemical, QFRET; recombinant ADAM17, EDANS/DABCYL FRET peptide cleavage; Disintegrin and metalloproteinase domain-containing protein 17 (Homo sapiens), P78536; AID 720648, 2013; inhibition, % at 6.95 µM; 370,000 compounds, 0.83% hits;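 active = inhibition above the mean of compounds lying between control limits plus 3 SD, set per campaign, cut at about 8.5% in these data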;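 also: 0% = DMSO-only wells as the low control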
FAS-TE inh: FAS thioesterase domain inhibitors, primary screen, biochemical, fluorescence intensity, uHTS. Fatty acid synthase (Homo sapiens), P49327. recombinant FAS-TE, OMFH fluorogenic substrate, fluorescence endpoint. inhibition, % at 15 µM. 360,000 compounds, 0.67% hits;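 active = compounds whose normalised, plate-corrected inhibition of enzyme fluorescence in the single-dose primary screen is 50% or more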;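 also: 0% = DMSO with enzyme and 100% = substrate without enzyme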
ADAM10 ctr: ADAM10 inhibitors, counter-screen for ADAM17 exosite inhibitor project, biochemical, FRET, human ADAM10; recombinant ADAM10, EDANS/DABCYL FRET peptide cleavage, 3 h; inhibition, % at 6.95 µM; 2,900 compounds, 47% hits; shares compounds with ADAM17 inh;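 active = mean inhibition over the triplicate runs exceeds the activity threshold set in the earlier primary screen, cut at about 20% in these data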;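 also: 0% = DMSO wells and 100% = marimastat wells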
ADAM17 confirm: ADAM17 inhibitors, hit retest, confirmation, biochemical, QFRET peptide cleavage. inhibition, % at 6.95 µM. 2,900 compounds, 65% hits. recombinant ADAM17, EDANS/DABCYL QFRET peptide cleavage. shares compounds with ADAM17 inh;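 active = mean inhibition across replicates above the hit cutoff set in the primary screen, cut at about 8.5% in these data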;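 also: 0% = DMSO wells and 100% = marimastat wells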
The depositor's hits bear a star. Hits are enriched below; roughly 4.6% of the tested compounds scored in any of these assays.

What do the screens show for `COc1ccccc1NC(=O)COc1ccc(-c2nn(C)c(=O)c3ccccc23)cc1`?
ADAM10 inh: 6.6; NR3A LBD binder: -1.3; KLK7 zymogen act: -0.5; ADAM17 inh: -4.4; FAS-TE inh: 5.5

What do the screens show for `O=C(CCn1nc(-c2ccccc2)c2ccccc2c1=O)N1CCN(c2ccccc2)CC1`?
ADAM10 inh: 12.5; NR3A LBD binder: 0.1; KLK7 zymogen act: 0.5; ADAM17 inh: 10.0*; FAS-TE inh: 11.1; ADAM10 ctr: 5.9; ADAM17 confirm: 8.2

How did COc1cccc(OC)c1NC(=O)OCCN1CCCC12CCC(c1ccccc1)CC2 (stereo not given) do in these assays?
ADAM10 inh: 5.2; ADAM17 inh: -0.2

What do the screens show for `COc1ccc(-c2noc(C3CCCN(C(=O)Nc4ccc(C)c(F)c4)C3)n2)cc1` (stereo not given)?
ADAM10 inh: 4.8; KLK7 zymogen act: 0.1; ADAM17 inh: 9.8*; ADAM10 ctr: 18.0; ADAM17 confirm: 9.2*

Results for CCOC(=O)C1=CCN(S(=O)(=O)c2ccccc2F)C1c1cccc(Br)c1 (stereo not given) ?
ADAM10 inh: 12.5; KLK7 zymogen act: 0.1; ADAM17 inh: 9.2*; FAS-TE inh: 17.6; ADAM10 ctr: 17.3; ADAM17 confirm: 9.5*

How did COc1ccc(NC(=O)C2=CC(c3ccc(OC)cc3)=NS(=O)(=O)N2C)cc1 do in these assays?
ADAM10 inh: 10.6; NR3A LBD binder: -6.8; KLK7 zymogen act: 0.7; ADAM17 inh: 10.2*; FAS-TE inh: 19.6; ADAM10 ctr: 17.5; ADAM17 confirm: 7.2

Results for CCCC(=O)OC12CCCN(C1)/C(=C/c1ccccc1)C2 (stereo not given) ?
ADAM10 inh: -7.9; KLK7 zymogen act: -0.1; ADAM17 inh: 0.0

Results for CCOc1cc(N2CCOCC2)c(OCC)cc1NC(=O)CN1C(=O)NC2(CCc3ccccc32)C1=O (stereo not given) ?
ADAM10 inh: 9.7; NR3A LBD binder: 1.8; KLK7 zymogen act: -0.1; ADAM17 inh: 8.8*; FAS-TE inh: -3.1; ADAM10 ctr: 4.7; ADAM17 confirm: 4.2

What do the screens show for `CCC(C(=O)NCc1ccc(F)cc1)N(Cc1ccco1)C(=O)c1snc(C(N)=O)c1N` (stereo not given)?
ADAM10 inh: -83.2; NR3A LBD binder: -10.3; KLK7 zymogen act: 1.8; ADAM17 inh: -30.1; FAS-TE inh: 4.1

How did CCCCNC(=O)C1CCCN1C(=O)Nc1cc(C)cc(C)c1 (stereo not given) do in these assays?
ADAM10 inh: -0.8; KLK7 zymogen act: -0.4; ADAM17 inh: 1.5

How did O=C(N/N=C/c1c(O)n(-c2ccccc2Cl)c(=O)c2ccccc12)C1COc2ccccc2O1 (stereo not given) do in these assays?
NR3A LBD binder: -4.2; FAS-TE inh: 7.7

What do the screens show for `Cc1cccc(Nc2ncccc2C(=O)NCc2cccs2)c1C`?
ADAM10 inh: 15.8; NR3A LBD binder: -0.6; KLK7 zymogen act: 0.3; ADAM17 inh: 10.0*; FAS-TE inh: 21.1; ADAM10 ctr: 26.8*; ADAM17 confirm: 15.4*

How did O=C(c1ccccc1Cl)N1N=C(c2cccs2)CC1c1cccc(O)c1 (stereo not given) do in these assays?
ADAM10 inh: 11.2; NR3A LBD binder: 1.8; KLK7 zymogen act: 0.6; ADAM17 inh: 9.0*; FAS-TE inh: 2.6; ADAM10 ctr: 2.9; ADAM17 confirm: 2.7

What do the screens show for `CCCCCCn1c(=O)n2n(c1=O)[C@@H]1CN(S(=O)(=O)c3ccc(C)cc3)C[C@]1(O)[C@@H](OC(=O)NCc1ccc(OC)c(OC)c1)C2`?
ADAM10 inh: 16.9; KLK7 zymogen act: 0.4; ADAM17 inh: 9.8*; FAS-TE inh: 8.0; ADAM10 ctr: 23.1*; ADAM17 confirm: 13.9*

What do the screens show for `O=C(NC1CC1)c1ccc2c(c1)C1C3CCC(C3)C1C(c1ccccc1)N2` (stereo not given)?
ADAM10 inh: 16.9; NR3A LBD binder: -1.5; KLK7 zymogen act: 0.8; ADAM17 inh: 9.6*; FAS-TE inh: 9.3; ADAM10 ctr: 10.7; ADAM17 confirm: 9.4*

How did O=C(CSc1nc(NS(=O)(=O)c2ccccc2)cc(=O)[nH]1)Nc1ccc(Cl)cc1 do in these assays?
ADAM10 inh: -3.6; NR3A LBD binder: -20.0; KLK7 zymogen act: 0.4; ADAM17 inh: -1.4; FAS-TE inh: -2.8

Results for C/C(=N\NC(=O)CSCc1ccc([N+](=O)[O-])cc1)c1cccc(Br)c1 ?
ADAM10 inh: 3.0; NR3A LBD binder: -10.2; KLK7 zymogen act: 0.1; ADAM17 inh: 6.0; FAS-TE inh: 29.8

Results for CCCCCC[C@@H](CN(CCCC)S(C)(=O)=O)c1ccccc1 ?
ADAM10 inh: 17.4; KLK7 zymogen act: -0.2; ADAM17 inh: 55.0*; ADAM10 ctr: -5.7; ADAM17 confirm: 2.0

What do the screens show for `CCN(c1ccc(OC)cc1)S(=O)(=O)c1nnc(NC(=O)C2CCCCC2)s1`?
ADAM10 inh: 5.4; NR3A LBD binder: -4.2; KLK7 zymogen act: -0.1; ADAM17 inh: 10.1*; FAS-TE inh: -1.8; ADAM10 ctr: -2.3; ADAM17 confirm: -1.5

How did COc1ccc(N=Cc2c(C)[nH][nH]c2=O)cc1 do in these assays?
ADAM10 inh: 7.2; NR3A LBD binder: -1.4; KLK7 zymogen act: 0.0; ADAM17 inh: 8.8*; FAS-TE inh: -3.6; ADAM10 ctr: 12.5; ADAM17 confirm: 6.9

What do the screens show for `Cn1cc(C(=O)N/N=C/c2cccs2)c2ccccc21`?
ADAM10 inh: -2.7; NR3A LBD binder: -7.4; KLK7 zymogen act: 0.9; ADAM17 inh: 8.9*; FAS-TE inh: -2.9; ADAM10 ctr: -4.5; ADAM17 confirm: -0.4

How did COc1ccc2[nH]cc(C(C)c3c[nH]c4ccccc34)c2c1 (stereo not given) do in these assays?
ADAM10 inh: 0.4; KLK7 zymogen act: -0.3; ADAM17 inh: 3.1

How did CC(C)Oc1ccc(-c2csc(N3CCC(C(N)=O)CC3)n2)cc1 do in these assays?
ADAM10 inh: -1.3; ADAM17 inh: -4.0

How did O=C(CCC(=O)Nc1ccccc1)NCCO do in these assays?
ADAM10 inh: 2.8; NR3A LBD binder: -0.1; KLK7 zymogen act: 0.1; ADAM17 inh: 11.3*; FAS-TE inh: -9.4; ADAM10 ctr: -7.8; ADAM17 confirm: -2.2

Screens as filed in PubChem BioAssay.
